From PubChem BioAssay
Only some compounds are listed: those with a hit (about 2.4% of all), similar ones and a draw of the others.
Pol eta inh-1 – DNA polymerase eta (human) inhibition | 390,000 compounds, 1.2% hits | AID 588591 | Potency, µM (titrated, usually from 114 µM), for the others: top-dose activity change, negative = inhibition, most hits filed as inhibitors | Q9Y253 | recombinant Pol eta, fluorescent DNA replication assay; also: potency is read from the fitted curve at half-maximal effect; % is scaled to controls: 0 for no effect and ±100 for the full control effect
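Fluorescent replication assay: 50 nM final substrate added after a 15 min room-temperature compound preincubation with 10 nM enzyme. Signal taken at 0 min and again at 10 min.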
POLB inh – blocks human DNA polymerase beta activity. Pol beta primer extension/strand displacement, fluorescence kinetic. Potency, µM (series often up to 114 µM), without a hit: top-dose activity change, negative = inhibition, actives largely listed as inhibitors. 340,000 compounds, 1.3% hits. AID 485314; also: potency is read from the fitted curve at half-maximal effect; % is scaled to controls: 0 for no effect and ±100 for the full control effect
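Human Pol beta at 10 nM; strand-displacement substrate 50 nM final. Compound exposure 15 min at room temperature before start, reaction 10 min at room temperature.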
APEX1 inh – blocks human APE1 abasic DNA cleavage | P27695 | recombinant APE1, TAMRA/BHQ-2 abasic DNA cleavage fluorescence | Potency, µM (top dose mostly 65.8 µM), inactives show at the highest dose activity change, negative = inhibition, most hits filed as inhibitors | 350,000 compounds, 0.35% hits | AID 2517;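 also: potency is read from the fitted curve at half-maximal effect; plate controls were vehicle for no effect and reference inhibitor for full effect; nearly all actives have a fitted effect of over 55% in size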
Target sequence (P27695 whole entry, looked up): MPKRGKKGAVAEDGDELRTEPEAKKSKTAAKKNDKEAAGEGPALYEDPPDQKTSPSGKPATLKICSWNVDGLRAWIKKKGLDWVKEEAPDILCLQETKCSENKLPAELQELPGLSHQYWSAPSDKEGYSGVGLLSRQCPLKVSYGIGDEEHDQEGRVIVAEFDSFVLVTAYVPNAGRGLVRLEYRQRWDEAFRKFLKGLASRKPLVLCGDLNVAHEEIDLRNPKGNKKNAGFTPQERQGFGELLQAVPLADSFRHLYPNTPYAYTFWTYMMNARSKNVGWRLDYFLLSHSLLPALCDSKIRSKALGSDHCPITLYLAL
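Enzyme (0.75 nM final) and test compound are incubated 15 min at room temperature before adding 50 nM quenched THF abasic-site duplex. Cleavage dequenches TAMRA, followed at 525/598 nm over three reads one minute apart.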
POLI inh – blocks human DNA polymerase iota activity; Q9UNA4; Pol iota fluorescent replication assay, 10 min; Potency, µM (titrated, usually from 115 µM), for the others: at the highest dose activity, negative = inhibition, most hits filed as inhibitors; 390,000 compounds, 1% hits; also: potency is read from the fitted curve at half-maximal effect
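Pol iota at 10 nM preincubated 15 min with compounds at room temperature; reaction started with fluorescent substrate, 50 nM final. Fluorescence read kinetically at 0 and 10 min; buffer-only wells as negative control.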
Pol kappa inh-1 – blocks human DNA polymerase kappa activity; purified Pol kappa, fluorescent DNA synthesis assay, 10 min; Q9UBT6; 400,000 compounds, 0.53% hits; Potency, µM (highest dose often 107 µM), without a hit: at the highest dose activity, negative = inhibition, usual class: inhibitors; also: potency is read from the fitted curve at half-maximal effect; % is scaled to controls: 0 for no effect and ±100 for the full control effect
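Kinetic fluorescence screen: compound preincubated 15 min RT with 10 nM enzyme; 50 nM substrate (final) initiates; reads at 0/10 min.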
GLS inhibitor – inhibitors of human glutaminase (GLS) | 410,000 compounds, 0.21% hits | GLS enzymatic activity, qHTS titration | Potency, µM (top dose mostly 45.5 µM), inactives show at the top dose activity change, negative = inhibition, usual class: inhibitors | AID 624170 | O94925; also: potency is read from the fitted curve at half-maximal effect; % is scaled to controls: 0 for no effect and ±100 for the full control effect
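Read-out is an Amplex red fluorescence increase coupled through glutamate oxidase and HRP, measured before and after 30 min room-temperature incubation. hKGA is in 45 mM KH2PO4 (pH 8.2) with 0.02% Tween-20; glutamine added as 1mM solution.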
GALK inh confirm – galactokinase (human) inhibition, confirmation; AID 2015; shares compounds with Pol eta inh-1; 150 compounds, 70% hits; purified GALK, Kinase-Glo ATP depletion luminescence; Potency, µM (highest dose often 115 µM), for the others: top-dose activity, negative = inhibition, usual class: inhibitors
Target sequence (P51570 whole entry, looked up): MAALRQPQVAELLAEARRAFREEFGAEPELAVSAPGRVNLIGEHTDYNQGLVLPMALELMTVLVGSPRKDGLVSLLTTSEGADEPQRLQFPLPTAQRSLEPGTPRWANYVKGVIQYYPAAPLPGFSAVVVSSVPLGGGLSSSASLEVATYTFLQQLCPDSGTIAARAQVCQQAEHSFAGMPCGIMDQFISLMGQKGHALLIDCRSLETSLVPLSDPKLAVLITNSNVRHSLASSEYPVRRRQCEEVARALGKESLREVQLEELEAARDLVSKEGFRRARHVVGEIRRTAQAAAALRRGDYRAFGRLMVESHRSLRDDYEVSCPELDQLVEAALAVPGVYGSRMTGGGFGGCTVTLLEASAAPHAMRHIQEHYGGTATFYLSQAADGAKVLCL
GALK redox cs – counter-screen for GALK inhibitors: redox cycling H2O2 generation | shares compounds with Pol eta inh-1 | 150 compounds, 40% hits | Phenol red-HRP H2O2 redox cycling, absorbance 600 nm | Potency, µM (titrated, usually from 115 µM), inactives show top-dose activity change, negative = H2O2 signal, most hits filed as inhibitors
HEK293 tox – HEK-293 cytotoxicity, GALK inhibitor secondary. shares compounds with Pol eta inh-1. HEK-293 viability, ATP luminescence (CellTiter-Glo), 24/48 h. Potency, µM (doses to about 46.1 µM), inactives show at the top dose activity change, negative = cytotoxicity, usual class: inhibitors. 170 compounds, 10% hits; also: potency is read from the fitted curve at half-maximal effect; % is scaled to controls: 0 for no effect and ±100 for the full control effect
Pol kappa inh-2 – Pol kappa (human) inhibition, cherry-pick confirmation; shares compounds with Pol eta inh-1; purified Pol-kappa, fluorescent strand-displacement substrate; Potency, µM, hits mostly inhibitors; 920 compounds, 76% hits; AID 720501; also: potency is read from the fitted curve at half-maximal effect
Pol eta inh-2 – Pol eta (human) inhibition, cherry-pick confirmation; shares compounds with Pol eta inh-1; Pol eta primer extension, TAMRA/BHQ fluorescence, 10 min; Potency, µM, actives largely listed as inhibitors; 2,600 compounds, 64% hits; also: potency is read from the fitted curve at half-maximal effect
* hit, by the source's call; [ ] = another dose, or the depositor's remark. Calls follow the shape of the dose curve; as a rule, active = well fitted curve in the direction sought with a large enough effect; inconclusive = small, poorly fitted or top-dose-only effect, or another doubt; inactive = no such curve, though single readings can be large; an effect the other way counts as inactive or inconclusive.

What do the screens show for `CCOC(=O)c1ccc(NC(=O)c2c(NCc3cccs3)sc3c2CCCCC3)cc1`?
Pol eta inh-1: 79.4µM*; POLB inh: inconclusive; POLI inh: inconclusive; Pol kappa inh-1: -7.9%[60.1 µM]; GLS inhibitor: -21.0%; Pol eta inh-2: inconclusive

What do the screens show for `C/C(=N\Nc1ccc(C(=O)O)cc1)c1ccc2c(c1)Nc1ccccc1S2`?
Pol eta inh-1: 25.1µM*; POLB inh: inconclusive; APEX1 inh: -9.0%; POLI inh: 22.4µM*; Pol kappa inh-1: inconclusive; GLS inhibitor: 17.8µM*; Pol eta inh-2: 75.7*

How did O=C(O)CC(C(=O)O)c1ccc(OCCCCOc2ccc(C(CC(=O)O)C(=O)O)cc2)cc1 (stereo unspecified) do in these assays?
Pol eta inh-1: 17.8µM*; POLB inh: inconclusive; APEX1 inh: -2.2%; POLI inh: 79.4µM*; Pol kappa inh-1: 79.4µM*; GLS inhibitor: 0.0%; Pol kappa inh-2: 9.47*; Pol eta inh-2: 9.53*

How did Cc1ccc(CNC(=O)c2ccc3c(=O)[nH]c4c(C(=O)NCC5CCCO5)sc(=S)n4c3c2)cc1 (stereo unspecified) do in these assays?
Pol eta inh-1: -24.3%; POLB inh: -1.9%; APEX1 inh: 15.5%; POLI inh: 24.2%; Pol kappa inh-1: -15.1%; GLS inhibitor: -12.8%

What do the screens show for `COc1cccc(-n2c(C)cc(/C=C3/C(=N)N4C(=NC3=O)SN=C4S(C)(=O)=O)c2C)c1`?
Pol eta inh-1: 17.8µM*; POLB inh: 4.5%; APEX1 inh: 17.9%; POLI inh: inconclusive; Pol kappa inh-1: -25.7%; GLS inhibitor: -9.8%; Pol eta inh-2: inconclusive

Results for CS(=O)(=O)N(CC(=O)N1CCCCCC1)Cc1ccc(Cl)cc1 ?
Pol eta inh-1: -1.4%; POLB inh: 13.5%; APEX1 inh: 3.1%; POLI inh: 0.0%[58.9 µM]; Pol kappa inh-1: -7.6%; GLS inhibitor: -4.9%

Results for Cc1cc(NC(=O)c2cc([N+](=O)[O-])cc([N+](=O)[O-])c2C)no1 ?
Pol eta inh-1: 31.6µM*; POLB inh: inconclusive; APEX1 inh: -5.4%; POLI inh: 56.2µM*; Pol kappa inh-1: inconclusive; GLS inhibitor: -18.9%; Pol eta inh-2: inconclusive

Results for CCn1cc(-c2ccnc3cc(C(=O)O)nn23)c(C)n1 ?
Pol eta inh-1: 1.7%; POLB inh: 17.2%; APEX1 inh: -4.9%; POLI inh: 13.6%; Pol kappa inh-1: -18.9%; GLS inhibitor: -0.4%

Results for O=C(O)CN1C(=O)/C(=C/c2ccc(SCc3ccccc3)o2)SC1=S ?
Pol eta inh-1: 17.8µM*; POLB inh: 3.55µM*; APEX1 inh: 28.2µM*; POLI inh: inconclusive; Pol kappa inh-1: 79.4µM*; GLS inhibitor: -26.2%; Pol eta inh-2: 75.7*

How did Cc1ccc(NC(=O)C2CCN(S(=O)(=O)c3cccc4nonc34)CC2)cc1C do in these assays?
Pol eta inh-1: 13.5%; POLB inh: -11.2%; POLI inh: -20.2%; Pol kappa inh-1: -5.1%[60.1 µM]; GLS inhibitor: -10.8%

What do the screens show for `COc1ccc(Nc2nc(OC)nc(OC)n2)cc1`?
Pol eta inh-1: -3.3%; POLB inh: -17.8%; APEX1 inh: 3.6%; POLI inh: 16.0%; Pol kappa inh-1: -5.2%; GLS inhibitor: 3.1%

How did O=C(CN1C(=O)S/C(=C\c2cccn2-c2ccc(C(=O)O)cc2)C1=O)Nc1ccc(F)cc1 do in these assays?
Pol eta inh-2: 30.1*

Results for O=C(CCN1C(=O)/C(=C\c2ccccc2)SC1=S)NNC(=O)c1ccccc1O ?
Pol eta inh-1: -2.9%; POLB inh: 20.5%; APEX1 inh: 26.5%; POLI inh: -11.6%; Pol kappa inh-1: -4.4%; GLS inhibitor: 3.6%

What do the screens show for `COc1ccc(/C=N\NC(=O)c2ccc([N+](=O)[O-])c(C)c2)cc1COc1ccccc1C(N)=O`?
Pol eta inh-1: -19.6%; POLB inh: inconclusive; APEX1 inh: -31.8%; POLI inh: 44.6%; Pol kappa inh-1: -11.7%; GLS inhibitor: 0.0%; Pol kappa inh-2: 37.7*

Results for CC(=O)Nc1ccc(NC(=O)CSc2nnc(NC(=O)c3ccc(Br)o3)s2)cc1 ?
Pol eta inh-1: 14.1µM*; POLB inh: 50.1µM*; APEX1 inh: -0.4%; POLI inh: inconclusive; Pol kappa inh-1: -28.8%; GLS inhibitor: 6.2%; Pol kappa inh-2: inconclusive; Pol eta inh-2: inconclusive

How did Cc1ccc([N+](=O)[O-])cc1S(=O)(=O)Nc1ccc(C(=O)N2CCN(C(=O)c3ccco3)CC2)cc1 do in these assays?
Pol eta inh-1: 22.4µM*; APEX1 inh: -44.6%; POLI inh: inconclusive; Pol kappa inh-1: inconclusive; GLS inhibitor: 0.4%; Pol eta inh-2: inconclusive

What do the screens show for `COc1ccc(C(=O)N/C(=C\c2ccccc2)C(=O)NCCCn2ccnc2)cc1`?
Pol eta inh-1: -21.7%; POLB inh: 19.5%; APEX1 inh: -5.5%; POLI inh: 121.3%; Pol kappa inh-1: 8.4%; GLS inhibitor: -6.0%

How did CC(Sc1nnc2ccccn12)C(=O)N1CCc2ccccc2C1 (stereo unspecified) do in these assays?
Pol eta inh-1: -14.7%; POLB inh: 9.7%; APEX1 inh: -3.7%; POLI inh: -16.2%; Pol kappa inh-1: -18.5%; GLS inhibitor: -3.6%

How did O=C(Nc1ncc(Cc2ccccc2)s1)C1COc2ccccc2O1 (stereo unspecified) do in these assays?
Pol eta inh-1: 3.1%; POLB inh: -6.9%; APEX1 inh: -2.0%; POLI inh: inconclusive; Pol kappa inh-1: -6.2%; GLS inhibitor: -0.8%
